Bioassay records from PubChem.
An excerpt weighted towards active compounds, which were near 4% of everything screened.
GRP78 ERSR act = inducers of ER stress response in human glioma cells; U87-MG GRP78 promoter luciferase reporter, 16 h; Potency, µM, actives largely listed as activators; 420,000 compounds, 0.02% hits; AID 602332; active = well fitted activation curve with a large enough effect; inconclusive = small, poorly fitted or top-dose-only effect; inactive = no such curve, though single readings can be large or run the other way; also: series mostly up to about 76 µM; nearly all actives have a fitted effect of over 35% in size
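Stably transfected U87-MG glioma cells carrying a GRP78-based luciferase sensor; 16 h compound incubation. Luminescence end-point read 10 min after Bright-Glo addition at room temperature.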
TRHR ag = TRH receptor (human) agonism; P34981; AID 493084; TRHR cells, calcium flux fluo-8, FDSS agonist mode; 360,000 compounds, 0.18% hits; activation, % at 2 µM
Target sequence (P34981 whole entry, looked up): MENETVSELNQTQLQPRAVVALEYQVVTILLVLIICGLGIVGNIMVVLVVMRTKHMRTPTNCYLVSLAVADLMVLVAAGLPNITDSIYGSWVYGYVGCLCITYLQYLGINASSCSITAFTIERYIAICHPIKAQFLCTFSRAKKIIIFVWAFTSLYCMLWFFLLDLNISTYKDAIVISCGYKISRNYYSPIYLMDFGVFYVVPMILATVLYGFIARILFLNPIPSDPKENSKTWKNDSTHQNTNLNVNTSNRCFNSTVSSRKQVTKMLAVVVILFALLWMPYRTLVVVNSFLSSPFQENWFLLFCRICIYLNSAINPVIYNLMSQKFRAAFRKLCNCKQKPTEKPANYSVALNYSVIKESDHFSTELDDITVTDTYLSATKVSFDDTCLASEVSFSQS
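Agonist-mode FDSS calcium read (Ex 480/Em 530, 1 s cycles) in 1536-well TRHR cells with fluo-8 dye, after 10-cycle baseline and 23 nL compound addition; TRH at EC20 (10 nM final) added afterwards for the enhancer phase.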
TRHR enhancer = allosteric enhancers of human TRH receptor | 360,000 compounds, 0.66% hits | TRHR cells, fluo-8 calcium fluorescence, EC20 TRH enhancement | enhancement, % at 2 µM; in the data active = enhancement above about 30%
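TRHR-expressing cells loaded with fluo-8 calcium dye were read kinetically (ex 480/em 530) during compound addition, then stimulated with an EC20 of TRH (10 nM final). Enhancement of the Gq-mediated intracellular calcium response was scored.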
D1 antag = human D1 dopamine receptor antagonism. P21728. HEK293 TREx D1 cells, calcium flux, dopamine EC80; stronger effect = lower value. activity change, negative = inhibition, % at 10 µM. 360,000 compounds, 3.2% hits; in the data active = activity change below about -30%
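Antagonism measured as reduced calcium response to an EC80 dopamine addition following 180 s compound pre-read; cells were inducible HEK293 Trex D1 plated overnight at 30 C, read kinetically at 1 cycle/sec.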
D1 agonist = agonists of human D1 dopamine receptor; P21728; HEK293 T-REx D1 cells, calcium flux, agonist mode; activation, % at 2 µM; 360,000 compounds, 1% hits; AID 504660
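Tetracycline-induced HEK293 TREx D1 cells, force-coupled to calcium signalling, were dye-loaded with a no-wash calcium kit. Compound was pin-added after a 10 s baseline. Fluorescence was read kinetically at 1 cycle/s for 180 s, with calcium rises flagged as agonism.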
D1 PAM = human D1 dopamine receptor positive modulation. 360,000 compounds, 0.036% hits. potentiation, % at 10 µM. HEK293 TREx D1 cells, calcium flux, dopamine EC20 potentiation. P21728; in the data active = potentiation above about 30%
A number is an active result. Rule as the data show it, unless noted: active = activation above about 30%; inactive = the rest.

`NC(=O)c1cc(S(=O)(=O)N2CCCC2)ccc1OCCOc1ccccc1F` gave GRP78 ERSR act inactive, TRHR ag inactive, TRHR enhancer inactive, D1 antag inactive, D1 agonist inactive and D1 PAM inactive.
For Cc1ccc(NC(=O)Nc2ccc3c(c2)OCO3)c(OC(F)F)c1 the results were GRP78 ERSR act inactive, TRHR ag inactive, TRHR enhancer inactive, D1 antag inactive, D1 agonist inactive and D1 PAM inactive.
For CC1N(C)c2cccc3cccc(c23)N1C the results were GRP78 ERSR act inactive, TRHR ag inactive, TRHR enhancer inactive, D1 antag -41, D1 agonist inactive and D1 PAM inactive.
For NC(=O)c1ccccc1NC(=O)Nc1cccc(Cl)c1 the results were GRP78 ERSR act inactive, TRHR ag inactive, TRHR enhancer inactive, D1 antag -42, D1 agonist inactive and D1 PAM inactive.
COc1ccc(CCNS(=O)(=O)c2ccc(Cl)cc2)cc1OC was read as GRP78 ERSR act inactive, TRHR ag inactive, TRHR enhancer inactive, D1 antag inactive, D1 agonist inactive and D1 PAM inactive.
`CNC(=S)NC1CC2CCCC(C1)N2Cc1ccco1` (stereo unspecified) gave GRP78 ERSR act inactive, TRHR ag inactive, TRHR enhancer inactive, D1 antag inactive, D1 agonist inactive and D1 PAM inactive.
Screening O=C(Nc1ccc(Cl)cc1)c1cc2c(Cl)nc3ccccc3c2s1 returned GRP78 ERSR act inactive, TRHR ag inactive, TRHR enhancer 48, D1 antag inactive, D1 agonist inactive and D1 PAM inactive.
`CCC(=O)c1ccc(N2CCN(C(=O)c3ccccc3F)CC2)c(F)c1` gave GRP78 ERSR act inactive, TRHR ag inactive, TRHR enhancer inactive, D1 antag inactive, D1 agonist 37.8 and D1 PAM inactive.
COc1ccc(-c2n(CC(=O)OC3CC(C)CCC3C(C)C)c3ccccc3[n+]2C)cc1 (stereo unspecified) was read as GRP78 ERSR act inactive, TRHR ag inactive, TRHR enhancer inactive, D1 antag inactive, D1 agonist inactive and D1 PAM inactive.
CCc1ccc(NC(=S)NC2CC3CCC(C2)N3Cc2ccco2)cc1 (stereo unspecified) was read as GRP78 ERSR act inactive, TRHR ag inactive, TRHR enhancer inactive, D1 antag -77, D1 agonist inactive and D1 PAM inactive.
`CC(C)c1ccc(C(=O)NCCCN2CCOCC2)cc1` gave GRP78 ERSR act inactive, TRHR ag inactive, TRHR enhancer inactive, D1 antag inactive, D1 agonist inactive and D1 PAM inactive.
NC1=NC(=Nc2ccccc2)c2ccccc21 was read as GRP78 ERSR act inactive, TRHR ag inactive, TRHR enhancer inactive, D1 antag inactive, D1 agonist inactive and D1 PAM inactive.
For C=C1CCC(=O)C(C)CCC2C1CC2(C)C (stereo unspecified) the results were GRP78 ERSR act inactive.
`CCOc1cc(C=O)ccc1OCCSc1ccc(Cl)cc1` gave GRP78 ERSR act inactive, TRHR ag inactive, TRHR enhancer inactive, D1 antag -37.2, D1 agonist inactive and D1 PAM inactive.
Screening COc1cc2c(cc1O)C(Cc1ccc(O)cc1)NCC2 (stereo unspecified) returned GRP78 ERSR act inactive, TRHR ag inactive, TRHR enhancer inactive, D1 antag -76, D1 agonist inactive and D1 PAM inactive.
Screening C/C=C(/C)C(=O)Nc1cccc(C2=NOC3(C2)C[C@@H](C(N)=O)N(C(=O)CC)C3)c1 (stereo partly specified) returned GRP78 ERSR act inactive, TRHR ag inactive, TRHR enhancer inactive, D1 antag inactive, D1 agonist inactive and D1 PAM inactive.
Screening O=C(Cc1ccccc1)N/N=C/c1cc2c(cc1Cl)OCO2 returned GRP78 ERSR act inactive, TRHR ag inactive, TRHR enhancer inactive, D1 antag -40, D1 agonist inactive and D1 PAM inactive.
`CCOC(=O)C1(C)C=C(Nc2ccc(OC)cc2)C(=O)N1c1ccccc1` (stereo unspecified) gave GRP78 ERSR act inactive, TRHR ag inactive, TRHR enhancer inactive, D1 antag -42, D1 agonist inactive and D1 PAM inactive.
